Screening results from PubChem BioAssay.
14-3-3 Bad inh = disrupts binding of bovine 14-3-3 zeta to phospho-Bad peptide; P63103; TR-FRET 14-3-3zeta/Dy647-pBad peptide displacement, 1 h; inhibition, % at 21.7 µM; 0.71% of 220,000 active; AID 781;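 active = inhibition above about 70%, limit read from the data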
Target sequence (P63103 whole entry, looked up): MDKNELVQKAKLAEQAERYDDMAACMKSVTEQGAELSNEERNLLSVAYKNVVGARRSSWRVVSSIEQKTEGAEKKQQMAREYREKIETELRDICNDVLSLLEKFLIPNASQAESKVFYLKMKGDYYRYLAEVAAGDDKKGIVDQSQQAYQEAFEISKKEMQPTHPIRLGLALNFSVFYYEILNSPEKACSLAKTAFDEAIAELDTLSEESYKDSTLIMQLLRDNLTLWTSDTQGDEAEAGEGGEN
MCL1-BIM inh = MCL1-BIM-BH3 interaction inhibition (human); Q07820; GST-MCL1 / FITC-Bim-BH3 fluorescence polarization; inhibition, % at 10.9 µM; 0.68% of 320,000 active; AID 2057;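 active = inhibition above the mean inhibition of all tested compounds plus 3 SD, set per campaign, cut at about 40% in these data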;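 note: higher means more loss of mP so more displacement of Bim peptide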
Target sequence (Q07820 whole entry, looked up): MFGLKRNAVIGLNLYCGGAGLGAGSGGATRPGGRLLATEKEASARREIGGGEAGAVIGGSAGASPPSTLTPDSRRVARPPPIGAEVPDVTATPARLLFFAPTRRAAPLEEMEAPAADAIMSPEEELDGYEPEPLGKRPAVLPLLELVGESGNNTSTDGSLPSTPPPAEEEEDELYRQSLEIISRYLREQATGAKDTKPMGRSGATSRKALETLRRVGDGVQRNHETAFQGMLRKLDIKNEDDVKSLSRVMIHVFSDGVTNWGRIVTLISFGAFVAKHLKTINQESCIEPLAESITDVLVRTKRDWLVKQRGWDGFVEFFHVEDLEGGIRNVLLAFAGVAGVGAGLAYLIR
Mcl-1 Bim block = human Bim-Mcl-1 interaction inhibition. Q07820. Bead-based flow cytometry, Bim peptide-Mcl-1 binding. inhibition, % at 10 µM. 0.1% of 190,000 active; in the data active = inhibition above about 40%
Mcl1 Bid PPI = Mcl-1/Bid interaction inhibition. TR-FRET Mcl-1/Bid-Dy647 peptide binding, 1536-well. inhibition, % at 21.7 µM. 0.97% of 220,000 active. Q07820;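 active = compounds that cut the binding signal by more than half at the single screening dose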;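 note: His-tagged Mcl-1 with europium anti-His antibody binding Bid BH3 peptide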
Mcl1-Noxa inh = Mcl-1/Noxa interaction inhibition | TR-FRET Mcl-1/Noxa peptide binding, 2 h | inhibition, % at 21.7 µM | Q07820 | AID 1022 | 1.5% of 220,000 active;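 active = compounds that cut the protein-peptide binding signal by more than 50% relative to plate controls in a single-dose test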;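 note: His-tagged Mcl-1 with rhodamine Noxa BH3 peptide and terbium anti-His antibody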
Of the large screens only hits and unclear results are named; the others gave an inactive call; [ ] = another dose, or the depositor's remark. An excerpt weighted towards active compounds, which were near 2.5% of everything screened.

COc1ccccc1NC(=O)c1cc2ccccc2nc1C	none
Cc1ccc(Nc2nc(-c3ccc(S(=O)(=O)N4CCCC4)cc3)cs2)cc1C	14-3-3 Bad inh 86
CCOC(=O)c1ccc(N2Cc3ccccc3C2)cc1O	none
O=C(c1ccc(F)cc1F)C1CCN(c2ccc([N+](=O)[O-])cn2)CC1	none (no result: Mcl-1 Bim block)
Cn1cc(/C=C/C(=O)c2ccccc2)c2ccccc21	14-3-3 Bad inh 91 (no result: Mcl-1 Bim block)
O=C(Nc1cccc(-c2ccc3nncn3n2)c1)c1ccco1	Mcl-1 Bim block 41
Cc1cccc(Nc2c(-c3ccc(O)cc3)nc3ncccn23)c1	none
COCCCNC(=O)c1ccc(CS(=O)(=O)Cc2cccc(C)c2)o1	none
CCOCCCn1c(=NC(=O)c2cccnc2)c(C(=O)OCC)cc2c(=O)n3ccccc3nc21	none
COCCCNC(=O)CN1C(=O)/C(=C/c2ccccc2)Sc2ccccc21	none (no result: Mcl-1 Bim block)
COC(=O)c1cc(=O)n(C2CC2)c(=NC2CC2)s1	none
COCCNc1nc(-c2cc(C)n(CCc3ccc(OC)cc3)c2C)cs1	Mcl1-Noxa inh 57.0
CCOc1cc(N2CCOCC2)c(OCC)cc1NC(=O)CSc1ccccc1C(=O)O	none (no result: 14-3-3 Bad inh, Mcl-1 Bim block, Mcl1 Bid PPI, Mcl1-Noxa inh)
COc1cccc(C(=O)Nc2ccc(N(C)C)cc2)c1OC	Mcl1-Noxa inh 65
O=C(CCc1ccccc1)n1nc(-c2ccccc2)nc1NCc1ccco1	none
Cc1nc2ncnn2c(C)c1CCC(=O)Nc1ccc(S(=O)(=O)N2CCCCCC2)cc1	Mcl1 Bid PPI 52
Oc1cc2c(cc1C(c1ccc(Br)cc1)N1CCCC1)OCO2 (stereo not given)	Mcl1 Bid PPI 90, Mcl1-Noxa inh 82 (no result: MCL1-BIM inh)
Nc1cc2nn(-c3ccccc3)nc2cc1Cl	Mcl1-Noxa inh 66 (no result: MCL1-BIM inh)
Cn1c(=O)c2[nH]c(-c3ccccc3O)nc2n(C)c1=O	Mcl1-Noxa inh 59
Cc1cc(-c2csc(N)n2)c(C)n1C	MCL1-BIM inh 42.1
Cc1cccc(CS(=O)(=O)Cc2ccc(C(=O)O)o2)c1	Mcl1-Noxa inh 56.4
CCCOc1ccc(/C=C2\SC(N)=NC2=O)cc1OC	none (no result: 14-3-3 Bad inh, Mcl-1 Bim block, Mcl1 Bid PPI, Mcl1-Noxa inh)
COc1cccc(NC(=O)CNC(=O)c2ccc(C)cc2)c1	none
CCN(CC)CCn1c(NCc2ccccn2)nc2ccccc21	14-3-3 Bad inh 77, Mcl1 Bid PPI 85
CN(C)c1ccc(NC(=O)CN2CCC(N3CCCCC3)CC2)cc1	14-3-3 Bad inh 74.9
COc1cccc(N2CCN(CC(=O)C34CC5CC(CC(C5)C3)C4)CC2)c1	none
CN(C)c1ccc(NC(=O)CSc2nnc(-c3ccco3)c(-c3ccco3)n2)cc1	none (no result: 14-3-3 Bad inh, Mcl-1 Bim block, Mcl1 Bid PPI, Mcl1-Noxa inh)
Cc1ccc(C(=O)c2cc3c(cc2[N+](=O)[O-])OCCO3)cc1	none
O=C(N1CCOCC1)N1CCN(C(=O)N(c2ccccc2)c2ccccc2)CC1	none
Cc1cccc(C(=O)NC(=S)NNC(=O)c2ccc(Cl)cc2)c1	Mcl1-Noxa inh 88
c1ccc(-c2csc3ncnc(N4CCN(Cc5ccc6c(c5)OCO6)CC4)c23)cc1	none (no result: 14-3-3 Bad inh, Mcl-1 Bim block, Mcl1 Bid PPI, Mcl1-Noxa inh)
Cc1cc(C)n2nc(C(=O)Nc3ccc4c(c3)OCO4)nc2n1	Mcl1-Noxa inh 54
O=S(=O)(NCCCc1ccccc1)c1ccc(Cl)cc1	none
CC1=NN(c2ccccc2)C(=O)/C1=C\N1CC(C)OC(C)C1 (stereo not given)	none
O=C(c1cccnc1)N1CCN(CCCc2ccccc2)CC1	14-3-3 Bad inh 72
CCCCN(Cc1cc2cc(OC)ccc2[nH]c1=O)C(=O)c1ccccn1	Mcl1 Bid PPI 65
O=C(O)CC12CC3CC(C1)CC(n1ncc(NCc4ccc(F)cc4Cl)c(Cl)c1=O)(C3)C2	none
CN1CCc2c(sc(/N=C/c3ccco3)c2C(N)=O)C1	MCL1-BIM inh 46
Cc1nnsc1C(=O)NC1CCCc2c1cnn2-c1cc(F)cc(F)c1 (stereo not given)	none (no result: 14-3-3 Bad inh, Mcl-1 Bim block, Mcl1 Bid PPI, Mcl1-Noxa inh)
Nc1c2c(nc3ccc(Br)cc13)N(Cc1ccccc1)CC2	Mcl1-Noxa inh 83.5
CCOC(=O)Cn1c(=O)oc2cc(S(=O)(=O)Nc3ccc(N(CC)CC)cc3C)ccc21	Mcl1-Noxa inh 54
CN1CCN(CC(=O)Nc2nc3c(s2)CCCC3)CC1	none (no result: Mcl-1 Bim block)
Cc1nn(-c2ccccc2[N+](=O)[O-])c(=O)c2ccccc12	none
COC(=O)c1cc(OC)c(OC)cc1NCC(=O)Nc1ccc(OC)c(OC)c1	none
CCOc1ccc(CNc2ccc(N3CCN(Cc4ccccc4)CC3)cc2)cc1	none (no result: 14-3-3 Bad inh, Mcl-1 Bim block, Mcl1 Bid PPI, Mcl1-Noxa inh)
CCc1nc2ccc(C(=O)N3CCN(c4ccccc4)CC3)cc2nc1CC	none (no result: 14-3-3 Bad inh, Mcl-1 Bim block, Mcl1 Bid PPI, Mcl1-Noxa inh)
O=C(NCc1ccc2c(c1)OCO2)C1CCCN(S(=O)(=O)c2cccc3nonc23)C1 (stereo not given)	none
CCOc1nc(NCc2ccco2)nc(Nc2ccc(OC)cc2)n1	none
Cc1cc(-c2ccccc2)c2c(n1)sc1c(O)cc(=O)[nH]c12	none (no result: Mcl-1 Bim block)
CCc1nc(OCCN(CC)CC)c2oc3ccccc3c2n1	14-3-3 Bad inh 79.7
COc1ccc(C=Nc2cccnc2N)cc1	MCL1-BIM inh 45 (no result: 14-3-3 Bad inh, Mcl-1 Bim block, Mcl1 Bid PPI, Mcl1-Noxa inh)
CC(C)(C)c1cc[n+](-c2nc([O-])sc2C=O)cc1	none
COc1cccc(C(=O)Nc2ccncc2)c1OC	none (no result: 14-3-3 Bad inh, Mcl-1 Bim block, Mcl1 Bid PPI, Mcl1-Noxa inh)
CCOc1cc(C=O)ccc1OS(=O)(=O)c1ccc(NC(C)=O)cc1	Mcl1 Bid PPI 52
C=CCc1cc(Cl)ccc1OCCNCCCOC	none
Cc1cc(NS(=O)(=O)c2ccc(NC(=O)c3cc4cc(Br)ccc4oc3=O)cc2)no1	Mcl1 Bid PPI 57
COc1ccc(C(N)CCc2ccc(C)o2)cc1 (stereo not given)	14-3-3 Bad inh 88[fluorescence artefact?]
Cc1nn(C2CCS(=O)(=O)C2)c(Cl)c1/C=C/C(=O)OCC(=O)N(C)C (stereo not given)	none
CCOc1ccc(NC(=O)C2Cc3ccccc3CN2S(=O)(=O)CC)cc1 (stereo not given)	none
COc1cc2c(cc1OC)C(c1ccccc1O)N(C1CC(=O)N(c3ccccc3)C1=O)CC2 (stereo not given)	14-3-3 Bad inh 74
COc1ccccc1-c1nc(SCC(=O)N(C)c2ccccc2)c2c(=O)n(C)c(=O)n(C)c2n1	Mcl1 Bid PPI 57
COC(=O)C1=C(C)NC2=C(C(=O)CCC2)C1c1cn(Cc2ccc(Cl)cc2Cl)nc1-c1ccccc1 (stereo not given)	none
COc1ccc2c(c1)c(C(=O)CN1CCC(C(N)=O)CC1)c(C)n2C	none
CC1CCCC(NC(=O)C2CCC(CNc3c(N4CCCCC4)c(=O)c3=O)CC2)C1C (stereo not given)	14-3-3 Bad inh 90 (no result: Mcl-1 Bim block)
O=C(O)c1cccc(NC(=O)C2CC(=O)N(Cc3ccccc3)C2)c1 (stereo not given)	14-3-3 Bad inh 76
CN(C)c1ccc(NC(=O)CCn2c(=S)oc3ccccc32)cc1	Mcl1-Noxa inh 67.6
Cc1cc(C)cc(NC(=O)N2CCN(Cc3ccc4c(c3)OCO4)CC2)c1	none (no result: Mcl-1 Bim block)
